Source: PubChem BioAssay (NCI)
About 83,000 compounds went through this panel and 20% of them were active in at least one assay; those are over-represented in the sample as a whole.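 Activity criterion: percent growth below 10, measured after cells in 96-well plates were exposed to a single compound concentration for 48 hours.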 Calls of active or inactive are those of the source.

Assays:
Experiment in all cases: NCI-60 one-dose screen, 48 h (100 = growth as untreated, 0 = no growth, -100 = all killed)
SK-MEL-2 melanoma = details: 10 µM unless noted
EKVX NSCLC = details: 10 µM
SN12C renal = details: 10 µM unless noted
UO-31 renal = details: 10 µM unless noted
TK-10 renal = details: 10 µM unless noted
ACHN renal = details: 10 µM unless noted
CAKI-1 renal = details: 10 µM unless noted
A498 renal = details: 10 µM unless noted
CCRF-CEM leukemia = details: 10 µM
MOLT-4 leukemia = details: 10 µM unless noted
SR leukemia = details: 10 µM unless noted
RPMI-8226 leukemia = details: 10 µM unless noted
OVCAR-8 ovarian = details: 10 µM unless noted
OVCAR-5 ovarian = details: 10 µM unless noted
SK-OV-3 ovarian = details: 10 µM unless noted
IGROV1 ovarian = details: 10 µM unless noted
OVCAR-3 ovarian = details: 10 µM unless noted
NCI/ADR-RES ovarian = details: 10 µM unless noted
OVCAR-4 ovarian = details: 10 µM unless noted
HS 578T breast = details: 10 µM unless noted

Measured: growth

O=C(N/N=C\c1ccc(Cl)cc1)C(=O)N/N=C\c1ccc(Cl)cc1
inactive: SK-MEL-2 melanoma 98.4% | EKVX NSCLC 102% | SN12C renal 90.8% | UO-31 renal 78.3% | TK-10 renal 105% | ACHN renal 96.8% | CAKI-1 renal 94.6% | A498 renal 101% | CCRF-CEM leukemia 90.7% | MOLT-4 leukemia 98.1% | SR leukemia 90.7% | RPMI-8226 leukemia 95.7% | OVCAR-8 ovarian 102% | OVCAR-5 ovarian 105% | SK-OV-3 ovarian 92.4% | IGROV1 ovarian 88.7% | OVCAR-3 ovarian 123% | NCI/ADR-RES ovarian 104%

CC(C)(C)C(=O)CCCCCCCC/C=C/CCCC(O)c1ccco1 (centres undefined)
inactive: SK-MEL-2 melanoma 105% | EKVX NSCLC 102% | SN12C renal 110% | UO-31 renal 98.3% | TK-10 renal 105% | ACHN renal 120% | CAKI-1 renal 110% | A498 renal 109% | MOLT-4 leukemia 76.1% | SR leukemia 14.3% | RPMI-8226 leukemia 91.7% | OVCAR-8 ovarian 104% | OVCAR-5 ovarian 93.6% | OVCAR-4 ovarian 104% | SK-OV-3 ovarian 116% | IGROV1 ovarian 116% | OVCAR-3 ovarian 126% | HS 578T breast 106% | NCI/ADR-RES ovarian 108%
active: CCRF-CEM leukemia -44.3%

CCN(CC)c1ccc2nc3ccc(N=Nc4ccc(O)cc4)cc3[n+](-c3ccccc3)c2c1
active: IGROV1 ovarian 8.59% | OVCAR-3 ovarian -15.4%
inactive: SK-MEL-2 melanoma 76.8% | EKVX NSCLC 77.6% | SN12C renal 75.5% | UO-31 renal 48.5% | TK-10 renal 66.6% | ACHN renal 60.2% | CAKI-1 renal 90.5% | A498 renal 75% | CCRF-CEM leukemia 12.8% | MOLT-4 leukemia 18.1% | SR leukemia 49% | RPMI-8226 leukemia 30.6% | OVCAR-8 ovarian 56.8% | OVCAR-5 ovarian 113% | SK-OV-3 ovarian 89.7% | NCI/ADR-RES ovarian 101%

CCOC(=O)c1c(C)oc2ncnc(Nc3ccc(NC(=O)Nc4cccc(Cl)c4)cc3)c12
inactive: SK-MEL-2 melanoma 72.7% | EKVX NSCLC 72.3% | SN12C renal 74% | UO-31 renal 50.4% | TK-10 renal 79.2% | ACHN renal 57.5% | CAKI-1 renal 90.8% | A498 renal 63% | CCRF-CEM leukemia 31.5% | MOLT-4 leukemia 49.3% | SR leukemia 53.6% | RPMI-8226 leukemia 46.1% | OVCAR-8 ovarian 50.2% | OVCAR-5 ovarian 122% | OVCAR-4 ovarian 73.7% | SK-OV-3 ovarian 93.3% | IGROV1 ovarian 78.4% | OVCAR-3 ovarian 80.9% | HS 578T breast 80.6% | NCI/ADR-RES ovarian 43.8%

O=C(O)c1occ(Cl)c1Cl
inactive: SK-MEL-2 melanoma 120% | EKVX NSCLC 100% | SN12C renal 109% | UO-31 renal 97% | TK-10 renal 111% | ACHN renal 109% | CAKI-1 renal 104% | A498 renal 90.4% | CCRF-CEM leukemia 105% | MOLT-4 leukemia 111% | SR leukemia 92.7% | RPMI-8226 leukemia 100% | OVCAR-8 ovarian 107% | OVCAR-5 ovarian 96.5% | OVCAR-4 ovarian 115% | SK-OV-3 ovarian 109% | IGROV1 ovarian 120% | OVCAR-3 ovarian 118% | HS 578T breast 115% | NCI/ADR-RES ovarian 111%

O=C1/C(=C/c2ccc(Cl)cc2)CCC/C1=C\c1ccc(Cl)cc1
active: RPMI-8226 leukemia -0.252%
inactive: SK-MEL-2 melanoma 117% | EKVX NSCLC 89.2% | SN12C renal 92% | UO-31 renal 74.1% | TK-10 renal 123% | ACHN renal 95% | CAKI-1 renal 89.4% | A498 renal 105% | CCRF-CEM leukemia 78.1% | MOLT-4 leukemia 80.2% | SR leukemia 48.7% | OVCAR-8 ovarian 68.9% | OVCAR-5 ovarian 96.7% | SK-OV-3 ovarian 88% | IGROV1 ovarian 62.6% | OVCAR-3 ovarian 55.8% | NCI/ADR-RES ovarian 87.2%

COC(=O)/C=C/c1cc(O)c2oc(-c3ccc(O)c(O)c3)c(C(=O)OC)c2c1
active: CCRF-CEM leukemia 3.32% | RPMI-8226 leukemia -16.8% | NCI/ADR-RES ovarian -3.33%
inactive: SK-MEL-2 melanoma 43% | EKVX NSCLC 49.7% | SN12C renal 34.4% | UO-31 renal 22.6% | TK-10 renal 46.7% | ACHN renal 30.2% | CAKI-1 renal 19.9% | A498 renal 18.2% | MOLT-4 leukemia 19.2% | SR leukemia 22% | OVCAR-8 ovarian 18.5% | OVCAR-5 ovarian 43.6% | OVCAR-4 ovarian 42.8% | IGROV1 ovarian 32.4% | OVCAR-3 ovarian 11.7% | HS 578T breast 18.3%

CC1(C)NCCC[C@]2(C)[C@H]3CC=C4[C@@H]5C[C@](C)(COC(=O)c6ccccc6C(=O)O)CC[C@]5(C)CC[C@@]4(C)[C@]3(C)CC[C@@H]12
inactive: SK-MEL-2 melanoma 83.5% | EKVX NSCLC 86.7% | SN12C renal 65.5% | UO-31 renal 87.4% | TK-10 renal 36% | ACHN renal 43.3% | CAKI-1 renal 86% | A498 renal 107% | CCRF-CEM leukemia 35.8% | MOLT-4 leukemia 20.5% | SR leukemia 25.2% | RPMI-8226 leukemia 19.2% | OVCAR-8 ovarian 83.7% | OVCAR-5 ovarian 88.8% | OVCAR-4 ovarian 51.3% | IGROV1 ovarian 59.2% | OVCAR-3 ovarian 60% | HS 578T breast 63% | NCI/ADR-RES ovarian 78.2%

O=Nc1c(-c2c(O)[nH]c3cc(Br)ccc23)[nH]c2ccccc12
inactive: EKVX NSCLC 29.8% | SN12C renal 16.7%
active: SK-MEL-2 melanoma -66.5% | UO-31 renal -28.9% | TK-10 renal -10.5% | ACHN renal 0.906% | CAKI-1 renal 2.36% | A498 renal -82% | CCRF-CEM leukemia -6.73% | MOLT-4 leukemia -68.9% | SR leukemia -40.5% | RPMI-8226 leukemia -5.99% | OVCAR-8 ovarian -17.4% | OVCAR-5 ovarian -72.9% | OVCAR-4 ovarian 7.53% | SK-OV-3 ovarian -77.8% | IGROV1 ovarian -44.5% | OVCAR-3 ovarian -64.9% | HS 578T breast -49.7% | NCI/ADR-RES ovarian -76.7%

O=C(N/N=C/c1coc2ccccc2c1=O)c1cc2oc(-c3ccccc3)cc2[nH]1
inactive: SK-MEL-2 melanoma 75.4% | EKVX NSCLC 90.5% | SN12C renal 120% | UO-31 renal 86.2% | TK-10 renal 143% | ACHN renal 106% | CAKI-1 renal 95.3% | A498 renal 101% | CCRF-CEM leukemia 103% | MOLT-4 leukemia 55.9% | SR leukemia 87.7% | RPMI-8226 leukemia 67% | OVCAR-8 ovarian 110% | OVCAR-5 ovarian 106% | OVCAR-4 ovarian 98.7% | SK-OV-3 ovarian 102% | OVCAR-3 ovarian 99.8% | HS 578T breast 107% | NCI/ADR-RES ovarian 118%

Cc1ncc(C(=O)Nc2ccc(CN3CCN(C)CC3)c(C(F)(F)F)c2)cc1C#Cc1cnc(NC2CC2)c2ncccc12
inactive: SK-OV-3 ovarian 43.3% | HS 578T breast 43%
active: SK-MEL-2 melanoma -27.3% | EKVX NSCLC -86% | SN12C renal -85.3% | UO-31 renal -97% | TK-10 renal -92.2% | ACHN renal -100% | CAKI-1 renal -0.579% | A498 renal -60.4% | CCRF-CEM leukemia -43% | MOLT-4 leukemia -65.4% | RPMI-8226 leukemia -41.1% | OVCAR-8 ovarian -91.7% | OVCAR-5 ovarian -91.1% | OVCAR-4 ovarian -60.5% | IGROV1 ovarian -80.4% | OVCAR-3 ovarian -90.4% | NCI/ADR-RES ovarian -41.9%

O=C(Nc1cccc(Cn2c(=O)[nH]c3ccc(Oc4ncccn4)cc3c2=O)c1)c1cc(Cl)cc(Cl)c1
inactive: SK-MEL-2 melanoma 55.1% | EKVX NSCLC 72.3% | SN12C renal 59.4% | UO-31 renal 65.6% | TK-10 renal 71.5% | ACHN renal 19.8% | CAKI-1 renal 91% | A498 renal 85.3% | CCRF-CEM leukemia 77.9% | MOLT-4 leukemia 63.8% | RPMI-8226 leukemia 60.9% | OVCAR-8 ovarian 51.4% | OVCAR-5 ovarian 70% | OVCAR-4 ovarian 41.5% | SK-OV-3 ovarian 66.5% | IGROV1 ovarian 49% | OVCAR-3 ovarian 81.2% | HS 578T breast 56.7% | NCI/ADR-RES ovarian 86.3%

CC1(C)Oc2cc3oc(=O)ccc3cc2C[C@@H]1OCCOS(=O)(=O)c1ccc(C#N)cc1
inactive: SK-MEL-2 melanoma 102% | EKVX NSCLC 107% | SN12C renal 91.5% | UO-31 renal 83.5% | TK-10 renal 101% | ACHN renal 95.2% | CAKI-1 renal 86.3% | A498 renal 79.6% | CCRF-CEM leukemia 98.6% | MOLT-4 leukemia 92% | SR leukemia 107% | RPMI-8226 leukemia 91.9% | OVCAR-8 ovarian 92.7% | OVCAR-5 ovarian 97.9% | OVCAR-4 ovarian 88% | IGROV1 ovarian 100% | OVCAR-3 ovarian 96% | HS 578T breast 89.7% | NCI/ADR-RES ovarian 96.1%

C/C(CCC(=O)O)=N/Nc1ccc([N+](=O)[O-])cc1
inactive: SK-MEL-2 melanoma 26.9% | EKVX NSCLC 63.1% | SN12C renal 77.1% | UO-31 renal 39% | TK-10 renal 88.1% | ACHN renal 36.3% | CAKI-1 renal 25.7% | A498 renal 75.8% | CCRF-CEM leukemia 18.2% | MOLT-4 leukemia 37.3% | SR leukemia 40.6% | RPMI-8226 leukemia 51.9% | OVCAR-8 ovarian 70.4% | OVCAR-5 ovarian 68.1% | OVCAR-4 ovarian 66.3% | IGROV1 ovarian 103% | OVCAR-3 ovarian 89.9% | HS 578T breast 92.9% | NCI/ADR-RES ovarian 49.6%

O=C(NCCCl)Nc1nccnc1OCc1ccc(F)cc1
inactive: SK-MEL-2 melanoma 100% | EKVX NSCLC 97.5% | SN12C renal 94.1% | UO-31 renal 86.8% | TK-10 renal 138% | ACHN renal 105% | CAKI-1 renal 89.6% | A498 renal 105% | CCRF-CEM leukemia 96% | MOLT-4 leukemia 91.9% | RPMI-8226 leukemia 96.4% | OVCAR-8 ovarian 101% | OVCAR-5 ovarian 96.6% | OVCAR-4 ovarian 104% | SK-OV-3 ovarian 93.1% | IGROV1 ovarian 107% | OVCAR-3 ovarian 117% | HS 578T breast 115% | NCI/ADR-RES ovarian 104%

O=C1c2cc([N+](=O)[O-])ccc2-c2cc(Cl)c(NC(=O)C(F)(F)F)cc21
inactive: SK-MEL-2 melanoma 97.1% | EKVX NSCLC 73.3% | SN12C renal 112% | UO-31 renal 93.2% | TK-10 renal 129% | ACHN renal 99.5% | CAKI-1 renal 97.2% | A498 renal 101% | CCRF-CEM leukemia 96.6% | MOLT-4 leukemia 94% | SR leukemia 98.6% | RPMI-8226 leukemia 102% | OVCAR-8 ovarian 121% | OVCAR-5 ovarian 104% | SK-OV-3 ovarian 111% | IGROV1 ovarian 110% | OVCAR-3 ovarian 133% | NCI/ADR-RES ovarian 105%
